Data on 13 molecules can be found in PubChem BioAssay (NCI).

Test systems include DU-145 prostate; K-562 leukemia; MALME-3M melanoma; MDA-MB-231 breast; RXF 393 renal; SF-268 CNS; SF-295 CNS; SF-539 CNS; UACC-257 melanoma; M14 melanoma.
What all share (experiment): NCI-60 one-dose screen, 48 h (100 = growth as untreated, 0 = no growth, -100 = all killed)
Conditions in all cases: 10 µM unless noted

This is part of a sample that, as a whole, favours compounds with a hit. Of some 83,000 tested, about 20% had one in any assay.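 Method: cells in 96-well plates; compound added at one concentration; 48 h incubation; percent growth measured; values under 10 scored active.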 Values without a mark were called inactive. Active and inactive are the calls of the source.

Take `O=C1c2ccc3c4ccc5c6c(ccc(c7ccc(c2c37)C(=O)N1CCC[P+](c1ccccc1)(c1ccccc1)c1ccccc1)c64)C(=O)N(CCC[P+](c1ccccc1)(c1ccccc1)c1ccccc1)C5=O`: the growth with DU-145 prostate is 40.8%; in the assay on K-562 leukemia, 16.4%; with MALME-3M melanoma, -27.8% (active); with MDA-MB-231 breast it was 59.6%; in the assay with RXF 393 renal, 95%; in the assay with SF-268 CNS, 57.6%. The growth is 42.5% in the assay with SF-295 CNS, 47.4% in the assay on SF-539 CNS, 21.5% in the assay with UACC-257 melanoma and 18.8% in the assay with M14 melanoma.
For `CCCCCCNC(=O)Oc1ccc(/C(=C(/C)Cc2ccc(OC)cc2)c2ccc(OCCCN(C)C)cc2)cc1`, the growth is 48.9% with DU-145 prostate; -51.8% (active) with K-562 leukemia; -51.2% (active) in the assay with MALME-3M melanoma; 32.6% in the assay with MDA-MB-231 breast; 31.2% in the assay with RXF 393 renal; 60.8% in the assay on SF-268 CNS. The growth in the assay with SF-295 CNS is 10.5%; in the assay with SF-539 CNS, 40.7%; in the assay with UACC-257 melanoma, -6.6% (active); with M14 melanoma, -63.9% (active).
Consider `CO[C@]12C=C/C(=C(/C(=O)OCc3cccnc3)C(=O)CCCCCCCC[C@@]3(OC)C=C/C(=C(/C(=O)OCc4cccnc4)C(=O)CCCCCCCC1)O3)O2`, for which the growth with DU-145 prostate was 20%; with K-562 leukemia, 1.46% (active); in the assay on MALME-3M melanoma, -31.2% (active); with MDA-MB-231 breast it was 13.9%; with RXF 393 renal, -87.2% (active); in the assay with SF-268 CNS, 9% (active). Also, the growth was -0.607% (active) in the assay with SF-295 CNS, 3% (active) in the assay on SF-539 CNS, 33.6% in the assay with UACC-257 melanoma and 3.57% (active) in the assay on M14 melanoma.
Regarding `O=c1oc2ccc([N+](=O)[O-])cc2cc1Br`, the growth in the assay with DU-145 prostate was 109%; with K-562 leukemia it was 102%; with MALME-3M melanoma it was 107%; with MDA-MB-231 breast, 109%; with RXF 393 renal, 108%; with SF-268 CNS it was 103%. For the same molecule, the growth with SF-295 CNS is 98.8%; in the assay with SF-539 CNS, 82.2%; in the assay on UACC-257 melanoma, 104%; in the assay with M14 melanoma, 104%.
For the molecule `Cc1ccc(-c2nc3nc(-c4ccccc4)nc(N4CCNCC4)c3o2)cc1`, the growth is -86.8% (active) in the assay on DU-145 prostate; -71% (active) in the assay on K-562 leukemia; -80.4% (active) in the assay on MALME-3M melanoma; -79.3% (active) in the assay on MDA-MB-231 breast; -81.2% (active) in the assay on RXF 393 renal; -67.2% (active) in the assay with SF-268 CNS. Besides, the growth in the assay on SF-295 CNS is -83.2% (active); in the assay on SF-539 CNS it was -93.4% (active); with UACC-257 melanoma it was -89.2% (active); in the assay on M14 melanoma, -84.7% (active).
On to `CNC(=O)c1cc(Oc2ccc3c(c2)sc2nc(-c4cc(OC)c(OC)c(OC)c4)cn23)ccn1`, for which the growth was 75.2% in the assay on DU-145 prostate; 29.3% in the assay with K-562 leukemia; -8.33% (active) in the assay with MALME-3M melanoma; 33.8% in the assay with MDA-MB-231 breast; 63.2% in the assay on RXF 393 renal; 72% with SF-268 CNS. Besides, the growth is 51% with SF-295 CNS, 62.8% with SF-539 CNS, 49.7% with UACC-257 melanoma and 52% with M14 melanoma.
As to `C=C1C(=O)O[C@H]2[C@H]1CC/C(COC(=O)N[C@H]1C[C@H](O[C@H]3C[C@](O)(C(=O)CO)Cc4c(O)c5c(c(O)c43)C(=O)c3c(OC)cccc3C5=O)O[C@@H](C)[C@H]1O)=C\CC[C@@]1(C)O[C@@H]21`, the growth in the assay with DU-145 prostate was 69%; with K-562 leukemia it was 7.56% (active); in the assay with MALME-3M melanoma, -28.6% (active); with MDA-MB-231 breast, 11%; in the assay on RXF 393 renal it was 19.2%; with SF-268 CNS it was 64.2%. For the same molecule, the growth is 102% in the assay with SF-295 CNS, 20.8% in the assay on SF-539 CNS, 61.4% in the assay with UACC-257 melanoma and 82.6% in the assay with M14 melanoma.
As for `C#COc1cccc(Nc2ncnc3ncc(NC(=O)CCl)cc23)c1`, the growth in the assay with DU-145 prostate was 8.37% [6.25 µM] (active); in the assay on K-562 leukemia, 15.3% [6.25 µM]; in the assay on MALME-3M melanoma, 37.1% [6.25 µM]; with MDA-MB-231 breast, -4.91% [6.25 µM] (active); in the assay on RXF 393 renal, -12.9% [6.25 µM] (active); in the assay on SF-268 CNS, -6.57% [6.25 µM] (active). The growth was 33.5% [6.25 µM] with SF-295 CNS, 0.882% [6.25 µM] (active) in the assay on SF-539 CNS, 59.4% [6.25 µM] in the assay with UACC-257 melanoma and 35.8% [6.25 µM] with M14 melanoma.
As for `Cc1oc(-c2ccc(Cl)cc2)nc1/C=C/C(=O)c1ccccc1`, the growth in the assay with DU-145 prostate was 109%; with K-562 leukemia, 99.1%; in the assay with MALME-3M melanoma, 97.6%; with MDA-MB-231 breast, 101%; in the assay with RXF 393 renal it was 106%; with SF-268 CNS, 97.1%. Also, the growth is 99.9% in the assay with SF-295 CNS, 99.5% with SF-539 CNS, 106% in the assay with UACC-257 melanoma and 104% in the assay on M14 melanoma.
With `COc1ccc2c(c1)[n+]([O-])c(C(=O)/C=C/C=C(\Cl)c1cc(OC)c(OC)c(OC)c1)c(C)[n+]2[O-]`, the growth with DU-145 prostate was 96.7%; in the assay on K-562 leukemia, 110%; in the assay with MALME-3M melanoma it was 61.5%; in the assay with MDA-MB-231 breast, 74.9%; with RXF 393 renal, 47.8%; in the assay with SF-268 CNS it was 47.1%. The growth in the assay on SF-295 CNS was 21.3%; with SF-539 CNS, 66.8%; with UACC-257 melanoma it was 108%; with M14 melanoma, 102%.
For `COc1cc(-c2nc3cc(Cl)c(Cl)cc3[nH]2)ccc1OCC(=O)N=Nc1c(O)[nH]c2ccc([N+](=O)[O-])cc12`, the growth is 105% in the assay with DU-145 prostate; 46.1% in the assay with K-562 leukemia; 77.4% in the assay on MALME-3M melanoma; 71.9% in the assay with MDA-MB-231 breast; 101% with RXF 393 renal; 81.4% in the assay on SF-268 CNS. Also, the growth in the assay on SF-295 CNS is 101%; in the assay with SF-539 CNS, 81.7%; in the assay on UACC-257 melanoma it was 106%; in the assay with M14 melanoma, 80.8%.
Take `C=C1C(=O)O[C@H]2[C@H]1CC/C(COC(=O)NCc1ccc(Cn3c(=O)sn(CCI)c3=O)cc1)=C\CC[C@@]1(C)O[C@@H]21`: the growth with DU-145 prostate was 17.2%; in the assay on K-562 leukemia it was 0.268% (active); in the assay on MALME-3M melanoma, -49.9% (active); in the assay with MDA-MB-231 breast it was 61%; in the assay on RXF 393 renal it was 0.0448% (active); in the assay with SF-268 CNS, 71.7%. Moreover, the growth in the assay on SF-295 CNS is 106%; in the assay on SF-539 CNS, 78.8%; with UACC-257 melanoma it was 45.9%; in the assay with M14 melanoma it was 15.7%.
Regarding `O=C1Nc2ccccc2[C@]12CC(c1ccccc1)=NN2`, the growth in the assay with DU-145 prostate is 74.5%; in the assay on K-562 leukemia, 21.8%; with MALME-3M melanoma, 37.2%; in the assay on MDA-MB-231 breast it was 53.4%; with RXF 393 renal, 73.3%; with SF-268 CNS it was 47.5%. Further, the growth was 45.6% with SF-295 CNS, 28.4% in the assay with SF-539 CNS, 67.8% with UACC-257 melanoma and 25.8% with M14 melanoma.
